Screens from PubChem.
D2 PAM-1: positive allosteric modulators of human D2 dopamine receptor. P14416. DiscoveRx D2 beta-arrestin cells, luminescence, 90 min; 100% = 57 uM dopamine signal. potentiation, % (no concentration beside the values). hit rate 0.23% among 360,000. AID 624464; in the data active = potentiation above about 50%
Target sequence (P14416 whole entry, looked up): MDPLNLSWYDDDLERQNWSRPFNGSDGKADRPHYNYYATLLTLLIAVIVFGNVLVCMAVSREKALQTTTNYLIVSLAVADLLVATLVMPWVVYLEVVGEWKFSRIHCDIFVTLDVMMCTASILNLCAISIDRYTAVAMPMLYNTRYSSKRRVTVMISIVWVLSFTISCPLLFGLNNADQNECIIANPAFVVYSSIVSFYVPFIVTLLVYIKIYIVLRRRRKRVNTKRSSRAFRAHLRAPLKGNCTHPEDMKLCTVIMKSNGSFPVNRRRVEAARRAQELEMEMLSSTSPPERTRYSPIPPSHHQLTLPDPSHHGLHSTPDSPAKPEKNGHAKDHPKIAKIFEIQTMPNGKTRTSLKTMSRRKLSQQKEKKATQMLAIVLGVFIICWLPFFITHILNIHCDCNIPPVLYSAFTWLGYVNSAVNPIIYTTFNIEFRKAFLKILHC
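D2 cells co-treated with compound plus 50 nM dopamine (EC20) for 90 min at 37 deg C to detect potentiation. Beta-arrestin recruitment was read as enzyme-fragment luminescence after 1 h at ambient temperature. Full response was set by 57 uM dopamine.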
D2 antagonist: D2 dopamine receptor (human) antagonism | HEK293 TREx D2 cells, calcium flux, dopamine EC80 | inhibition, % at 10 µM | hit rate 2% among 340,000 | AID 485344; in the data active = inhibition above about 30%; inactive = below that, where a call was filed; also: 0% is about no effect
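Compounds are added to dye-loaded, induced HEK293 T-REx cells coupled to calcium release via D2; after a 3 min kinetic read an EC80 dopamine stimulus is given and fluorescence is recorded for 3 more min.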
LDHA inh: LDHA (human) enzyme inhibition. P00338. purified LDHA, NADH/diaphorase-resazurin fluorescence; hits give low values. activity change, % (values are at about 110 or 230 µM). hit rate 0.15% among 480,000. AID 1347041; in the data active = activity change below about -30%;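 also: plate controls were DMSO wells for no effect and wells without enzyme for full effect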
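Remaining NADH was detected by diaphorase (0.133 mg/mL) converting 37 µM resazurin to fluorescent resorufin, read at 0 and 20 minutes. The preceding 5-minute room-temperature reaction used 2 nM LDHA, 0.2 mM sodium pyruvate and 0.06 mM NADH at pH 7.4.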
D2 ag-1: activates the human D2 dopamine receptor; P14416; HEK293 T-REx D2 cells, calcium flux agonist mode; activation, % at 2 µM; hit rate 0.53% among 340,000; AID 485358;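 active = activation over 3 SD above normal in the single-dose calcium agonist read, cut at about 30% in these data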; also: 0% is about no effect
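Agonism scored from kinetic calcium signal (1 read/sec, 180 s) following compound pin transfer, after a 10 s baseline. Cells: HEK293 Trex line expressing inducible D2 receptor coupled to calcium, dye-loaded after overnight culture at 30 C.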
D2 ag-2: activates the human D2 dopamine receptor. AID 624465. hit rate 0.084% among 360,000. activation, % (test concentration not listed). DiscoveRx PathHunter D2 beta-arrestin, luminescence, 90 min; 100% = 57 uM dopamine signal. P14416; in the data active = activation above about 40%
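DiscoveRx PathHunter D2 beta-arrestin cells (2,100/well) attached overnight, then compound-stimulated 90 min at 37 C in HBSS/10 mM HEPES/0.1% Tween-20 buffer; beta-galactosidase complementation read by luminescence after 1 h at ambient temperature. Dopamine 57 uM final (EC100) as control.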
D2 PAM-2: positive allosteric modulators of human D2 dopamine receptor; potentiation, % at 10 µM; P14416; hit rate 0.34% among 340,000; HEK293 T-REx D2, calcium flux, EC20 dopamine potentiation;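 active = potentiation over 3 SD above the plate norm, cut at about 30% in these data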; also: 0% is about no effect
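Calcium flux readout, no-wash dye, 1 read/s. Inducible HEK293 Trex D2 line, overnight 30 C. Compound alone 180 s (agonist flags), then EC20 dopamine, another 180 s to score potentiation.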
Numbers without * were called inactive; x = no result shown. A selection: hits, their analogues and other compounds. The true share with any hit is near 2.1%.

SMILES	D2 PAM-1	D2 antagonist	LDHA inh	D2 ag-1	D2 ag-2	D2 PAM-2
Cc1ccc(CN2CCN(/N=C/c3ccc(C(F)(F)F)cc3)CC2)cc1	-15	-26	-6	0	1	-3
S=c1nc(-c2ccccc2)n(CCCn2ccnc2)c2c1CCCC2	-12	39*	3	2	-4	3
O=C1Cc2cc(CCN3CCN(c4nsc5ccccc45)CC3)c(Cl)cc2N1	x	84*	x	0	x	-25
Cc1nc2ncccn2c1-c1csc(NCc2ccco2)n1	-20	1	6	0	1	38*
COc1ccc(-c2oc(=O)oc2-c2ccc(OC)c(OC)c2)cc1OC	x	x	-5	x	x	x
COc1ccc(CNC(=O)N2CCN(S(=O)(=O)c3cc(F)ccc3F)CC2)cn1	x	x	2	x	x	x
CC(=O)Oc1ccc2c(-c3cc4ccccc4oc3=O)cc(=O)oc2c1	x	x	8	x	x	x
COc1ccccc1NC(=O)CCS(=O)(=O)c1ccc2c(c1)oc(=O)n2C	-4	31*	-1	0	-4	-1
c1ccc(OCc2nnc3sc(-c4ccccc4)nn23)cc1	x	x	-7	x	x	x
Cn1c(Oc2ccc(F)cc2)c(C#N)c(=O)n(C)c1=O	x	x	-15	x	x	x
OCC1(Cc2ccccc2)CCN(C2CCN(c3ccccc3F)CC2)CC1	-15	47*	2	-1	1	-30
CCCCSCCCNC(=O)c1ccc2c(c1)N(CC)C(=O)c1ccccc1S2=O (stereo not given)	-20	30*	3	1	-2	-28
Cc1cccc(NC(=O)c2ccccc2NC(=O)c2nc(-c3ccccc3)oc2C)c1	x	x	13	x	x	x
Nc1nc(N)nc(-c2cccc(Cl)c2)n1	-9	32*	-1	0	-2	-3
COc1ccc(C2C(O)C(c3c[nH]c4ccccc34)=NN2C(=O)CCl)cc1 (stereo not given)	6	32*	-2	0	-4	-4
COc1ccc(S(=O)(=O)CCc2nc3ccccc3s2)cc1	-2	59*	-3	0	-3	-3
CC(C)(C)c1ccc(C(=O)Nc2c(N3CCCC3)c3ccccc3oc2=O)cc1	x	x	-1	x	x	x
COc1cc(OC)c(C(=O)NC23CC4CC(CC(C4)C2)C3)cc1OC	65*	-3	2	1	-2	-2
Cc1cc(Nc2cccc(C(F)(F)F)c2)nc(NCc2ccccc2)n1	x	x	1	x	x	x
CC(C)C(NC(=O)CN(c1cccc(F)c1)S(C)(=O)=O)C(C)C	1	39*	-2	0	-3	20
Cc1cc(C)cc(C(=O)NCC(=O)N2CCCC2c2ccccc2)c1 (stereo not given)	x	x	-17	x	x	x
CCOc1cccc2cc(-c3nc(-c4ccc(OC)c(F)c4)no3)c(=O)oc12	x	x	4	x	x	x
COc1ccc(NC(=O)c2cc(-c3ccccc3OC)on2)cc1	-10	32*	2	0	-2	-27
C=CCn1c(SCC(C)=O)nc2scc(-c3ccc(C)o3)c2c1=O	-8	-6	-7	-2	1	23
Cc1ccccc1NS(=O)(=O)c1ccc(C2CNC(=O)C2)cc1 (stereo not given)	-4	66*	-6	1	0	x
SMILES	D2 PAM-1	D2 antagonist	LDHA inh	D2 ag-1	D2 ag-2	D2 PAM-2
COc1ccc2ccccc2c1/C=N/NC(=O)c1ccc([N+](=O)[O-])cc1	-16	71*	0	-2	-1	-28
C/C(CCc1ccc(O)cc1)=N\NC(N)=S	x	x	13	x	x	x
COCC(=O)Nc1cc(C(=O)Nc2cccc(C)c2C)ccc1Cl	1	3	-4	0	2	-2
COc1cc(NS(=O)(=O)c2ccc(C)cc2)c2ncccc2c1	-32	-22	7	0	-7	54*
Fc1ccccc1NC(=S)N1CCN(c2ccccn2)CC1	5	0	-2	11	-1	7
Cc1ccc(C(=O)NNc2ncnc3c2cnn3C)cc1	-10	31*	4	0	-2	12
Cn1nccc1C(=O)N1CCc2ccccc21	-4	36*	-7	0	-5	1
